# The panel holds about 83,000 compounds, 20% with a hit somewhere; the sample as a whole holds those more often.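 How to read the values: 0–100, growth inhibition (40 = 60% inhibited); 0, no net growth; -100 to 0, cell death (-40 = 40% of starting cells died; -100 = all dead).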 Unmarked numbers belong to inactive results.
# Tested on: SNB-19 CNS
# Assay: NCI-60 one-dose screen, 48 h (100 = growth as untreated, 0 = no growth, -100 = all killed)
# Conditions: 10 µM unless noted
# Experimental: Growth inhibition of the SNB-19 human tumor cell line is measured as a screen for anti-cancer activity. Cells are grown in 96 well plates and exposed to the test compound for 48 hours. Compounds are tested at a single concentration, which is 10^-5 M for most compounds. The reported endpoint is percent growth (GI% or GIPRCNT), where numbers from 0 - 100% represent growth inhibition, and numbers from -100% - 0 represent cell death. For example, a value of 40 represents 60% growth inhibition. A value of 0 means no net growth occurred over the course of the experiment. A value of -40 indicates 40% of cells at the beginning of the experiment died by the end of the experiment. A value of -100 means all cells are dead at the end of the experiment.
# NCI-60 Human Tumor Cell Lines Screen was performed using the standard one-dose NCI protocol, which is described in more detail at https://dtp.cancer.gov/discovery_development/nci-60/default.htm.
# Compounds with GIPRCNT values below 10 were considered active. Activity score was based on GIPRCNT using the following formula: […]
# Score is 0 for GIPRCNT values of 100 or above, 50 for GIPRCNT values of 0, and 100 for GIPRCNT values of -100.
row,Compound,growth
1,CC1(C)CC[C@]2(C(=O)N3CCNCC3)CC[C@]3(C)C(=CC[C@@H]4[C@@]5(C)CCC(=O)C(C)(C)[C@@H]5CC[C@]43C)[C@@H]2C1,98%
2,COCCOCCOCc1n(Cc2ccc3ccccc3n2)c2ccccc2[n+]1Cc1ccc2ccccc2c1,11.6%
3,CC(=O)c1cc(C(=O)c2ccc3c(c2)Sc2ccccc2N3)c2c(C)cccn12,33.8%
4,CC1=NN(c2cccc(S(N)(=O)=O)c2)C(=O)C1,90.4%
5,CCN(CC)CCC(CNc1ccnc2cc(Cl)ccc12)c1ccc(O)cc1 (stereo not given),103%
6,COc1ccc(/C=C2\N=C(c3cccnc3)N(c3ccccc3)NC2=O)cc1,96.8%
7,COc1ccc(-c2n[nH]nc2-c2cc(OC)c3c(c2)OCO3)cc1,48.7%
8,CCCCn1cnc(-c2cc(-c3ccccc3)cc(C(F)(F)F)c2)n1,98.6%
9,CC(=O)c1nn(-c2ccccc2)/c(=N\N=C\c2coc3ccc(F)cc3c2=O)s1,94.4%
10,CCc1ccc(Nc2cc(C)c3ccc(O)cc3n2)cc1,96.5%
11,CC(C)[C@H](CN)NC[C@H](C)NS(=O)(=O)c1ccc(C(C)(C)C)cc1,111%
12,CCN(CC)CCNc1c(C)cc(CO)c(Cl)c1C,92.8%
13,Cc1nn(-c2ccc(Cl)cc2)c(=O)n1CCN1CCOCC1,58.7%
14,COc1ccc2c(c1)CCCC21C(=O)Nc2c(Cl)cccc21 (stereo not given),82.9%
15,CC(OC(=O)Nc1cccc(Cl)c1)C(=O)O (stereo not given),96.6%
16,COc1ccc(/C=c2\c(=O)n(-c3ccccc3)c3nn4c(=O)c(=O)[nH]nc4n23)cc1,111%
17,CC1=C(C(=O)Nc2ccc(F)cc2)C(c2ccc(C)cc2)C2=C(CC(C)(C)CC2=O)N1 (stereo not given),92.5%
18,COc1cc(/C=C2\C(=O)Nc3ccc(N(C)C)cc32)cc(OC)c1OC,36.2%
19,COc1ccc(NC(=O)c2ccc(C(F)(F)F)nc2Nc2ccc(Cl)cc2C)cc1Cl,30%
20,O=C1C(Cl)=C(N/N=c2/[nH][nH]/c(=N/NC3=C(Cl)C(=O)c4ccccc4C3=O)c3ccccc23)C(=O)c2ccccc21,61.9%

row,Compound,growth
1,Cc1cc(-c2nnc(/C=C/c3ccc4c(c3)OCO4)o2)n[nH]1,86.8%
2,Clc1ccccc1Nc1nnc(-c2ccncc2)s1,99.8%
3,CC1(C)C(N(O)C(=O)Nc2ccc(Cl)cc2)N(c2ccc(Cl)cc2)C(=O)N1CC(=O)N/N=C/C=C/c1ccc([N+](=O)[O-])o1 (stereo not given),48.5%
4,O=C(C(Br)C(Br)c1ccccc1)C(Br)C(Br)c1ccccc1 (stereo not given),72.8%
5,COC(=O)C1(C)COP(=O)(NC23CC4CC(CC(C4)C2)C3)OC1 (stereo not given),104%
6,CCOC(C)(c1ccc(Cl)cc1)C1CCNCC1 (stereo not given),101%
7,O=C1CC2(O)CSc3nc(=O)cc(n32)N1 (stereo not given),91.6%
8,CCOc1c(C#N)c2c(N)ncnc2n1C1OC(CO)C(O)C1O (stereo not given),72.7%
9,CCN(CC)CCCC(C)Nc1cnc(C(=O)Nc2cccc3ccc(OC)nc23)cn1 (stereo not given),94.9%
10,C=CCn1c(C)nc2cc(Nc3nc(N4CCOCC4)nc4nc[nH]c34)ccc21,95.4%
11,Cc1ccc(NC(=O)c2nc(S(C)(=O)=O)oc2-c2ccc(F)cc2)cc1Nc1ccc2ncn(C)c(=O)c2c1,126%
12,COC(=O)C(C)NC1=C(Cl)C(=O)C(NC(C)C(=O)OC)=C(Cl)C1=O (stereo not given),94%
13,Cn1nc(C(F)(F)F)cc1-c1c[nH]c(OCc2ccc(Cl)cc2)c(-c2ccc(Cl)c(C(F)(F)F)c2)c1=O,21.1%
14,O=C(O)/C=C(\c1nc2ccc([N+](=O)[O-])cc2[nH]1)c1cc(Cl)ccc1O,18.5%
15,N=c1n(Cc2ccccc2)c(N)cc(=O)n1Cc1ccccc1,52.8%
16,Cc1ccccc1CNc1ncnc2[nH]ncc12,95.5%
17,CN=C1C=C/C(=N/N=c2/ccn(O)cc2C)C=C1C,101%
18,CCOC(=O)C(=CNc1ccccc1Cl)C(=O)OCC,97.1%
19,COc1ccc(Sc2[nH]c(C=O)c3ccccc23)cc1,77.6%
20,COC(=O)c1cc(Cl)cc([N+](=O)[O-])c1O,108%

# From PubChem BioAssay (NCI)
